Data as given in PubChem BioAssay.
Inconclusive results are not listed. Calls of active or inactive are those of the source.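 Rule for the calls, unless noted: active = viability increase at or above a cutoff of the median across tested compounds plus 3 SD (cut at about 8.5% in these data, passing the limit was not always enough); inconclusive = some gains above the cutoff, reason not given; inactive = the rest.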

Experiments:
[1] = reducers of endogenous Her2 protein level, primary screen, SKBR3 breast tumor cells, AlphaScreen, ATP viability (AID 461;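 active = Her2 level under about 52% in both replicate screens, with viability over 70% of control, limit read from the data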;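 for Her2 level: lower value means less Her2 protein in the cells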;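 for viability: percent of carrier control wells set as 100% viability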); conditions: 18-24 h, measured here: SKBR3 viability, ATP luminescence, at 10 µM
[2] = molecular target: Receptor tyrosine-protein kinase erbB-2 (Homo sapiens) (UniProt P04626); assay: as above; conditions: 18-24 h, at 10 µM, stronger effect = lower value
[3] = SK-BR-3 cell growth inhibitors, pilot screen, 24 h, human (AID 572;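 active = viability at or below 10% of carrier control in both of two separate runs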;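 note: compound exposure lasted between 18 and 24 h rather than exactly 24 h; 100% = carrier-treated control wells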); conditions: SK-BR-3 viability, CellTiter-Glo luminescence, at 10 µM, stronger effect = lower value
[4] = HUVEC growth inhibition – cell-based, human, primary screen (AID 575;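 active = viability at or below 30% in both replicate assays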;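 note: 100% = median of untreated cell wells with 0.1% DMSO on each plate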); conditions: HUVEC proliferation, CellTiter-Glo luminescence, 72 h; at 10 µM; stronger effect = lower value
[5] = growth inhibitors of H69AR lung tumor, primary screen, human, duplicate replicates (AID 580;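 active = viability at or under a set limit in both replicates, limit being median viability minus 3 SD, cut at about 48% in these data, passing the limit was not always enough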;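 note: 100% = mean luminescence of untreated wells and 0% = no signal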); conditions: H69AR lung tumor cells viability, ATP luminescence, 72 h; at 10 µM; stronger effect = lower value
[6] = reversal of MRP1-mediated doxorubicin resistance, pilot screen, H69AR cells, doxorubicin co-treatment (AID 601;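 active = viability loss from added drug above about 55%, and viability with drug at most 40%, in both replicates, limit read from the data, passing the limit was not always enough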); conditions: CellTiter-Glo, 72 h, at 10 µM; for differential viability (reversal): stronger effect = higher value
[7] = 384-well plate pilot, post-Golgi transport modulator project, inhibition of yeast transport mutant growth (AID 636; in the data active = inhibition above about 31%); conditions: absorbance 615 nm, about 18 h, stronger effect = higher value
[8] = growth suppression of yeast trafficking mutant, preliminary HTS, modulators of trafficking downstream of Golgi apparatus project, 1536-format plate, OD 615 nm (AID 637; in the data active = inhibition above about 30%); conditions: yeast transport mutant growth, absorbance 615 nm, 18 h; stronger effect = higher value
[9] = OD615 S. cerevisiae growth inhibition, permissive medium, pilot counter-assay, permissive growth control for S. cerevisiae lifespan shortening project (AID 705;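 active = growth inhibition above 25% in both replicates, a cutoff set 3 SD above the mean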); conditions: OD615, 24 h, at 10 µM, stronger effect = higher value
[10] = Restrictive medium S. cerevisiae growth inhibition, OD615, pilot screen of yeast lifespan reduction project, restrictive growth control (AID 706;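 active = growth inhibition above a set limit, 3 SD over mean compound inhibition, in both replicates, cut at about 43% in these data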;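 note: modified DeaD lifespan yeast strain shifted to restrictive glucose medium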); conditions: OD615, 48 h, at 10 µM, stronger effect = higher value
[11] = viability gain of MRP-1-high H69AR cells under doxorubicin, pilot screen, MRP-1 activator project, CellTiter-Glo, duplicate (AID 807); conditions: H69AR viability with doxorubicin, CellTiter-Glo luminescence; at 10 µM; stronger effect = higher value;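 note: compound pretreatment 18-22 h then 72 h combined with doxorubicin; 0% = doxorubicin alone and 100% = vehicle without doxorubicin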
[12] = growth suppression of beta-catenin knockout HCT116, pilot screen, human colon tumor cells (AID 823;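 active = cell viability at or below a set limit in both duplicate runs, the limit being the all-compound median minus 4 SD, cut at about 23% in these data, passing the limit was not always enough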;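 note: 0% = wells killed by 20 µM Hyamine and 100% = untreated DMSO cell wells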); conditions: CellTiter-Glo, 60 h, at 10 µM, stronger effect = lower value
[13] = growth suppression of PTEN-deleted HCT116, pilot screen, cell-based, HCT116 clonal line, CellTiter-Glo (AID 824;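 active = viability at or below 27.92% in each of two runs, the all-compound median minus 4 SD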;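 note: 0% = 20 µM Hyamine control and 100% = vehicle cell control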); conditions: 60 h, at 10 µM, stronger effect = lower value
[14] = inhibitors of the yeast RAM network, pilot screen, dse1pr::URA3 reporter, 5-FOA selection (AID 869;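 active = inhibition over a set limit, the all-compound mean plus 3 SD, in both replicate runs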;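 note: 0% = DMSO wells with no growth and 100% = 10 µM 1-NA-PP1 with full growth; RAM network block rescues cells from 5-FOA so hits raise OD615 growth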); conditions: S. cerevisiae dse1pr::URA3 5-FOA growth, OD615, 2 d; at 10 µM; stronger effect = higher value; strain carries analog-sensitive mutant Cbk1 kinase
[15] = RAM signaling pathway blockade in yeast – S. cerevisiae, Pdr1DBD-CYC8 efflux-inhibited sensitized strain, primary screen (AID 1298;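 active = RAM network inhibition above 8.4% in each of two replicates, 3 SD over the compound average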;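 note: 0% = DMSO untreated cells without growth and 100% = 10 µM 1-NA-PP1 full growth; higher means more yeast growth rescued from 5-FOA killing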); conditions: S. cerevisiae cbk1-as DSE1-URA3 strain, 5-FOA growth OD615, 2 d; at 50 µM; stronger effect = higher value
[16] = H69AR cells + 2 uM doxorubicin, measured here: viability with 2 uM doxorubicin, stronger effect = lower value
[17] = H69AR cells, compound alone cytotoxicity

Chain of Receptor tyrosine-protein kinase erbB-2 (Homo sapiens) (P04626 whole entry, looked up): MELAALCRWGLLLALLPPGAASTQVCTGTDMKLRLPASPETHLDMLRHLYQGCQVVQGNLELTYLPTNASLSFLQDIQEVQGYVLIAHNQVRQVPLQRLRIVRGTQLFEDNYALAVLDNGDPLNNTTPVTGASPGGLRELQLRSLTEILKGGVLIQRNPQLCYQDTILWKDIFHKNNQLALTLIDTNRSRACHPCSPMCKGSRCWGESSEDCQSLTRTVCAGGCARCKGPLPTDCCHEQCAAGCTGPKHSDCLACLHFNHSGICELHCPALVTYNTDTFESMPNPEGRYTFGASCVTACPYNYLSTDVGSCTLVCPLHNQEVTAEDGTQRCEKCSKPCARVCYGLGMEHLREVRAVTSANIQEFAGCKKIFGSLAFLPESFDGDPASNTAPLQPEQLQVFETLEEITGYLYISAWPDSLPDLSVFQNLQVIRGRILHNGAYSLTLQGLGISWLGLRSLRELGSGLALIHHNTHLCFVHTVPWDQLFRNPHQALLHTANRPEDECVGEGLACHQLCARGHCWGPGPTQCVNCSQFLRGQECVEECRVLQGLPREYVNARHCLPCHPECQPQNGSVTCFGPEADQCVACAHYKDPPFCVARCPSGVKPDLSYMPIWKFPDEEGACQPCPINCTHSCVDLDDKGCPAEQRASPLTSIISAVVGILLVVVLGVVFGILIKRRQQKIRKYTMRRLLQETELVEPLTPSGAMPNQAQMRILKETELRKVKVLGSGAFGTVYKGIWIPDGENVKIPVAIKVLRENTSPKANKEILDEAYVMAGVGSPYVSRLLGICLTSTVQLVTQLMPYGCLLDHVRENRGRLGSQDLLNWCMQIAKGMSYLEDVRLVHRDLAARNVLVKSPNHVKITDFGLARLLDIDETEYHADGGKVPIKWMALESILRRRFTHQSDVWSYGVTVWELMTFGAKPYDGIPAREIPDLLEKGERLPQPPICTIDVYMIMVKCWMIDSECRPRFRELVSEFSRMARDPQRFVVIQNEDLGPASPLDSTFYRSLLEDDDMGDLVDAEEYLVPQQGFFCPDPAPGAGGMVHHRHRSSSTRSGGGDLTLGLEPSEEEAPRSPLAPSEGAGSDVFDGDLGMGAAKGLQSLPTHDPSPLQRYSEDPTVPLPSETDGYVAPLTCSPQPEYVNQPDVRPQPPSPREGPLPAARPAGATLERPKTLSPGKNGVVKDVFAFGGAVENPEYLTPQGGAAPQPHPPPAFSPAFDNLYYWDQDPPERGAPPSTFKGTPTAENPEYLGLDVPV

SMILES | viability [1] | Her2 level [2] | viability [3] | viability [4] | viability [5] | differential viability (reversal) ([6]; H69AR cells + 2 uM doxorubicin) | viability [6, 16] | viability [6, 17] | inhibition [7] | inhibition [8] | growth inhibition [9] | growth inhibition [10] | viability increase [11] | viability [12] | viability [13] | inhibition [14] | RAM network inhibition [15]
COC(=O)c1cn(NC(=O)C2CCCO2)c(=O)c2ccccc12 (stereo not given) | 109% | 76% (inactive) | 109% (inactive) | 93.7% (inactive) | 96.6% (inactive) | 4.83% (inactive) | 91.8% | 96.6% | -6.35% (inactive) | -0.49% (inactive) | -21.3% (inactive) | -23.6% (inactive) | -0.57% (inactive) | 91.2% (inactive) | 98.8% (inactive) | 1.48% (inactive) | 3% (inactive)
COCCNC(=O)c1cc(-c2cccs2)on1 | 97% | 77.5% (inactive) | 97% (inactive) | 84.9% (inactive) | 84.7% (inactive) | 23.6% (inactive) | 61.1% | 84.7% | -0.64% (inactive) | -4.17% (inactive) | -0.235% (inactive) | 2.31% (inactive) | -7.54% (inactive) | 67.3% (inactive) | 70.6% (inactive) | 0.105% (inactive) | 3.61% (inactive)
COc1ccccc1CNC(=O)C1CCC(CNc2c(N3CCOCC3)c(=O)c2=O)CC1 (stereo not given) | 90.5% | 126% (inactive) | 90.5% (inactive) | 86.7% (inactive) | 105% (inactive) | 12% (inactive) | 92.8% | 105% | 1.03% (inactive) | 3% (inactive) | -3.5% (inactive) | 8.34% (inactive) | 0.11% (inactive) | 101% (inactive) | 104% (inactive) | 1.35% (inactive) | 3.53% (inactive)
O=C1CC(c2ccccc2)CC(O)=C1C=NCCN1CCOCC1 (stereo not given) | 96.5% | 85.5% (inactive) | 96.5% (inactive) | 85.7% (inactive) | 102% (inactive) | 5.44% (inactive) | 96.2% | 102% | -7.97% (inactive) | -1.48% (inactive) | -4.59% (inactive) | 9.74% (inactive) | 0.42% (inactive) | 94.7% (inactive) | 93.2% (inactive) | 1.16% (inactive) | -0.52% (inactive)
Cc1onc(-c2c(Cl)cccc2Cl)c1C(=O)NCC1CCCO1 (stereo not given) | 111% | 104% (inactive) | 111% (inactive) | 97.7% (inactive) | 111% (inactive) | 16% (inactive) | 95.2% | 111% | -4.59% (inactive) | -5.74% (inactive) | 6.24% (inactive) | -5.78% (inactive) | -1.12% (inactive) | 91.7% (inactive) | 92.9% (inactive) | -1.21% (inactive) | -0.45% (inactive)
COC(=O)C(C#N)C(=C1C(=O)CC(C)(C)CC1=O)c1ccc(O)cc1 (stereo not given) | 90% | 92.5% (inactive) | 90% (inactive) | 96.5% (inactive) | 92% (inactive) | -3.63% (inactive) | 95.6% | 92% | 0.9% (inactive) | -1.17% (inactive) | -1.85% (inactive) | 0.91% (inactive) | 0.99% (inactive) | 97.5% (inactive) | 101% (inactive) | 1.16% (inactive) | 2.01% (inactive)
CCOC(=O)c1ccc(NC(=O)CC2SC(=NC)N(C)C2=O)cc1 (stereo not given) | 107% | 88.5% (inactive) | 107% (inactive) | 110% (inactive) | 105% (inactive) | 16.6% (inactive) | 88.7% | 105% | -3.03% (inactive) | -1.9% (inactive) | 6.34% (inactive) | 11.4% (inactive) | -0.46% (inactive) | 101% (inactive) | 97.8% (inactive) | 2.03% (inactive) | 2.16% (inactive)
COc1ccccc1OCC(=O)N1CCN(c2ccccc2OC)CC1 | 93.5% | 124% (inactive) | 93.5% (inactive) | 111% (inactive) | 104% (inactive) | 13.2% (inactive) | 91.2% | 104% | 3.78% (inactive) | -2.7% (inactive) | -3.77% (inactive) | -2.73% (inactive) | -2.73% (inactive) | 96.9% (inactive) | 95% (inactive) | 0.87% (inactive) | -1.28% (inactive)
O=C(NCCCN1CCOCC1)c1ccc(CS(=O)(=O)c2c(Cl)cccc2Cl)o1 | 90.5% | 102% (inactive) | 90.5% (inactive) | 88.8% (inactive) | 92.3% (inactive) | -2.01% (inactive) | 94.3% | 92.3% | -0.67% (inactive) | -0.5% (inactive) | -11.8% (inactive) | -17.8% (inactive) | -1.26% (inactive) | 101% (inactive) | 92.3% (inactive) | 1.61% (inactive) | 5% (inactive)
O=c1oc2c3c4c(cc2cc1-c1nc2ccccc2[nH]1)CCCN4CCC3 | 79.5% | 65.5% (inactive) | 79.5% (inactive) | 71.7% (inactive) | 83.3% (inactive) | 2.58% (inactive) | 80.7% | 83.3% | -1.95% (inactive) | 6% (inactive) | 4.75% (inactive) | -0.465% (inactive) | -5.62% (inactive) | 87.2% (inactive) | 89.7% (inactive) | 1.73% (inactive) | 2.41% (inactive)
